MCF10A rerep = A quantitative high throughput screen for small molecules that induce DNA re-replication in MCF 10a normal breast cells. MCF 10A DNA re-replication, Hoechst nuclear intensity, 48 h. Potency, µM (series often up to 46.1 µM), without a hit: at the highest dose activity, positive = re-replication, actives largely listed as activators. 350,000 tested, 2.9% active; also: % of control where 0% means no effect; nearly all actives have a fitted effect of over 50% in size
ELG1 DNA repair = qHTS screen for small molecules that inhibit ELG1-dependent DNA repair in human embryonic kidney (HEK293T) cells expressing luciferase-tagged ELG1 | HEK293T ELG1-luciferase reporter, luminescence, 16 h; DNA damage induced by 5-fluorouridine | Potency, µM (series often up to 46.1 µM), for inactives: at the top dose activity change, negative = inhibition, hits mostly inhibitors | 330,000 tested, 2.3% active | AID 504467, 2011; also: % is scaled to controls: 0 for no effect and ±100 for the full control effect; nearly all actives have a fitted effect of over 55% in size
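In this reporter screen, reduction of luminescence relative to DMSO vehicle indicated activity. Compounds and 5-fluorouridine were added together to 2,000 cells per well, incubated for 16 hr at 37 °C, then developed with ONE-Glo.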
KB-V1 cytotox = qHTS assay for MDR1-selective chemotherapeutics: Primary screen using the drug-selected MDR subline cells KB-V1; KB-V1 MDR cells viability, CellTiter-Glo, 72 h; Potency, µM (titrated, usually from 46.1 µM), actives largely listed as cytotoxic; 400,000 tested, 3.4% active; also: % is scaled to controls: 0 for no effect and ±100 for the full control effect; nearly all actives have a fitted effect of over 60% in size
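Compound-treated KB-V1 multidrug-resistant cells, 72 h, 37 degrees C; viability by CellTiter-Glo. Fitted qHTS curves give the values.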
KB-3-1 tox = qHTS assay for MDR1-selective chemotherapeutics: Primary screen using the parental adenocarcinoma cell KB-3-1 | KB-3-1 viability, CellTiter-Glo ATP luminescence, 72 h | Potency, µM (titrated, usually from 46.1 µM), actives largely listed as cytotoxic | 400,000 tested, 1.4% active | AID 1347075, 2019; also: % is scaled to controls: 0 for no effect and ±100 for the full control effect; nearly all actives have a fitted effect of over 60% in size
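Screening of KB-3-1 cells (DMEM, 10% FBS, phenol-red free) ran from lowest to highest compound concentration; after 72 h at 37 °C viability was read luminescently and curves fitted.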
SW480 rerep = A quantitative high throughput screen for small molecules that induce DNA re-replication in SW480 colon adenocarcinoma cells; 340,000 tested, 1.8% active; AID 624297, 2012; Potency, µM (series often up to 46.1 µM), without a hit: top-dose re-replication activation, most hits filed as activators; SW480 DNA re-replication, Hoechst DNA content imaging, 48 h; also: % of control where 0% means no effect; nearly all actives have a fitted effect of over 55% in size
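Treated cells incubate 48 hr (37 C, 5% CO2), are stained 40 min with Hoechst, and nuclear fluorescence is enumerated; a rise in nuclei with high DNA signal marks re-replication.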
Starred values were filed as active, the others as inactive; i = inactive; u = inconclusive; x = no result shown; [ ] = another dose, or the depositor's remark. Sampled rows, rich in hits. Any-hit rate of the full collection: about 8.1%. Calls follow the shape of the dose curve; as a rule, active = well fitted curve in the direction sought with a large enough effect; inconclusive = small, poorly fitted or top-dose-only effect, or another doubt; inactive = no such curve, though single readings can be large; an effect the other way counts as inactive or inconclusive. Potency is read from the fitted curve at half-maximal effect.

SMILES	MCF10A rerep	ELG1 DNA repair	KB-V1 cytotox	KB-3-1 tox	SW480 rerep
CC(Oc1ccc(C#N)cc1)C(=O)NC1CCCC1 (stereo not given)	1%	18%	i	i	1%
CCOc1cc(C)c(C(C)C)cc1S(=O)(=O)NCc1ccccn1	9%	x	9.2µM*	i	1%
O=C(NCCc1ccccc1)c1ccc(CSc2nc3ccncc3n2Cc2ccccc2)cc1	x	x	i	i	x
CN(C)C(=O)C[C@@H]1CC[C@@H](NC(=O)C2CCC2)[C@@H](CO)O1	x	x	i	i	x
COC(=O)c1c(NC(=O)c2ccc(S(=O)(=O)N3CCCC(C)C3)cc2)sc2c1CCN(C(C)C)C2 (stereo not given)	x	x	i	i	x
Cc1ccc(S(=O)(=O)N(C)C)cc1NC(=O)c1c(-c2c(F)cccc2Cl)noc1C	-1%	26µM*	u	i	-102%
CCn1c(=O)c2cc(C(=O)Nc3cc(C)c(Cl)cc3OC)sc2c2ccccc21	x	x	i	i	x
O=C(Nc1ccc(S(=O)(=O)N2CCCCCC2)cc1)c1ccc(Br)o1	14%	-15%	5.8µM*	u	6%
Cc1oc(-c2cccc(Cl)c2)nc1CN1CCC(C(=O)NC2CC2)CC1	1%	-5%	i	i	4%
COc1ccc(C(C)=O)cc1	x	x	i	i	x
O=C(Nc1nc2ccc(S(=O)(=O)N3CCCC3)cc2s1)c1ccccn1	-2%	21µM*	i	i	9%
CC(=O)c1c(C)oc2ccc(N(C(C)=O)S(=O)(=O)c3ccc(Br)cc3)cc12	u	x	u	i	-5%
O=C(NCC(c1ccco1)N1CCCC1)c1cccc(S(=O)(=O)Nc2ccc(F)cc2)c1 (stereo not given)	2%	0%	i	i	-3%
Cc1ccc(S(=O)(=O)N2CCN(C(=O)COC(=O)CSc3ccccc3)CC2)c(C)c1	19%	1%	i	i	2%
CCOc1cc(/C=C2\COc3ccccc3C2=O)ccc1OCC(=O)N(C)C	15µM*	u	u	i	15µM*
CCOCc1cc(C2NC(=O)NC(C)=C2C(=O)OCC)ccc1OC (stereo not given)	-14%	0%	i	i	-2%
COc1ccccc1NC(=O)/C(C#N)=C/C=C/c1ccco1	8.2µM*	u	u	1.5µM*	0.92µM*
N#CCCN(CCC#N)S(=O)(=O)c1ccc(C(=O)Nc2nnc(C3=COCCO3)o2)cc1	-2%	3%	i	i	0%
CCOc1ccc(C(=O)C(CCC(CN(C)C)C(=O)c2ccc(OCC)cc2)CN(C)C)cc1 (stereo not given)	u	u	i	u	3.7µM*
CCOC(=O)C1=C(C)NC(C)=C(C(=O)OCC)C1c1ccccc1C=CC(=O)OC(C)(C)C	u	x	x	x	30µM*
COC(=O)C[C@@H]1C=C[C@H](NC(=O)c2ccccc2)[C@@H](CO)O1	x	x	i	i	x
CCOC(=O)COc1ccc(S(=O)(=O)NCc2ccncc2)cc1	2%	-4%	i	u	4%
CCc1ccccc1N1CC(c2nc3ccccc3n2CCCOc2ccc(Cl)cc2)CC1=O (stereo not given)	x	x	i	i	x
COCCNc1nnnc2c1sc1nc(N3CCOCC3)c3c(c12)CC(C)(C)OC3	-4%	4.1µM*	i	i	-3%
CCOC(=O)c1c(NC(=O)/C=C/C(=O)O)sc(C)c1-c1ccc(C)c(C)c1	4.1µM*	-9%	i	i	13%
SMILES	MCF10A rerep	ELG1 DNA repair	KB-V1 cytotox	KB-3-1 tox	SW480 rerep
CCn1c2ccccc2c2cc(NC(=O)COC(=O)c3ccc(NC(=O)CC#N)cc3)ccc21	0%	u	i	i	36%
COc1ccc(C(=O)COC(=O)c2cc(-c3ccccc3)nc3c(C)cccc23)cc1	x	x	i	i	x
COc1c(C)cc(Br)cc1C(=O)Nc1ccccc1N1CCN(C(=O)c2ccccc2)CC1	1%	-5%	23µM*	u	2%
CN(CC/C=C1/c2ccccc2CSc2ccccc21)CCCO	13%	-6%	23µM*	i	u
CC1(C)CC(=O)C2=C(C1)OC(N)=C(C#N)C2C#Cc1ccccc1 (stereo not given)	8.9µM*	27%	i	i	u
CCc1nnc(NC(=O)C2Cc3ccccc3CN2S(=O)(=O)c2c(C)c(C)cc(C)c2C)s1 (stereo not given)	u	u	10µM*	i	14%
CCc1ccc(NC(=O)CC(NCc2cccnc2)C(=O)O)cc1 (stereo not given)	x	x	i	i	x
O=C(Nc1ccc(-c2csc(Nc3cccc(C(F)(F)F)c3)n2)cc1)c1ccccc1	18µM*	12µM*	i	u	u
COc1ccc(C2CC(C(F)(F)F)n3nc(C(=O)NCCN4CCOCC4)cc3N2)cc1 (stereo not given)	-4%	-2%	i	i	3%
CC(=O)c1ccc(S(=O)(=O)NC2CC(=O)N(c3ccc(Cl)cc3)C2)cc1 (stereo not given)	5%	u	i	i	-10%
Nc1c(N(CCC2=CCCCC2)C(=O)COc2ccc(F)cc2Cl)c(=O)[nH]c(=O)n1Cc1ccccc1	12µM*	x	u	8.2µM*	0%
CC1(c2nnc(-c3ccncc3)o2)CC(c2ccc([N+](=O)[O-])cc2)=NO1 (stereo not given)	-8%	21µM*	i	i	-5%[9.22 µM]
CC1(C)CC(=O)c2sc(NS(=O)(=O)c3ccc(Br)cc3)nc2C1	0.58µM*	21%	i	i	-31%
CCCOc1ccc2c(c1)C(=NN=C(N)N)c1cc(OCCC)ccc1-2	u	u	u	u	18µM*
CCc1c(C)c(C#N)c2[nH]c3ccccc3n2c1=S	u	u	7.3µM*	u	-58%
COc1cc2c(NC3CCN(C(C)C)CC3)nc(N3CCCN(C)CC3)nc2cc1OCCCN(C)C	x	x	i	2.3µM*	x
COc1cc2c(Nc3ccc(Br)cc3F)ncnc2cc1OCC1CCN(C)CC1	27µM*	x	x	x	u
O=C(CCCn1c(=S)[nH]c2ccc(Br)cc2c1=O)N1CCN(c2ccccn2)CC1	u	18µM*	2.9µM*	i	u
COc1ccc(S(=O)(=O)NCc2ccccn2)cc1NC(=O)c1ccccc1	21µM*	-12%	u	13µM*	9.2µM*

Compound activity (PubChem)
